LEDGF integ inh = blocks HIV-1 LEDGF/p75-dependent DNA integration. inhibition, % at 3.7 µM. TR-FRET IN-LEDGF/p75 DNA integration, Eu/Cy5. 0.64% of 370,000 active;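 active = inhibition above the screen-wide mean plus 3 SD, cut at about 13% in these data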;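 also: signal is the Cy5 over europium emission ratio at 671 and 618 nm; 0% = plate median of compound wells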
Neddylation inh = inhibitors of human cullin neddylation; TR-FRET cullin neddylation, biochemical; 0.58% of 360,000 active; calls only at 25 µM; P61081+Q13564; in the data active = inhibition above about 36%
UHRF1 binding = blocks human UHRF1 binding to methylated DNA; Q96T88; UHRF1 binding to methylated oligo, TR-FRET; inhibition, % at 4.4 µM; 0.75% of 370,000 active; in the data active = inhibition above about 21%;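 also: UHRF1 SRA domain binding a hemimethylated CpG hairpin DNA probe; 0% = median of test compound wells and 100% = reference inhibitor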
proKLK7 act = proKLK7 (human) activation, primary screen; P49862; purified proKLK7, EDANS-DABCYL substrate fluorescence; 100% is mature enzyme control, 0% vehicle; activation, % at 7 µM; 0.9% of 370,000 active; AID 652039;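 active = activation above the mean of all tested compounds plus 3 SD, computed per campaign excluding outliers beyond control limits, cut at about 13% in these data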
Rin1-Abl PPI inh = human Rin1-Abl interaction inhibition. P00519+Q13671. TR-FRET Rin1/Abl binding, biochemical. inhibition, % at 7.35 µM. 0.4% of 360,000 active. AID 588664; in the data active = inhibition above about 5%, passing the limit was not always enough
MBD2 inh = blocks human MBD2 binding to methylated DNA | AID 686964 | Q9UBB5 | TR-FRET, MBD2 binding to methylated oligonucleotide | 0.31% of 370,000 active | inhibition, % at 4.4 µM; in the data active = inhibition above about 13%
KLK7 act conf = confirmation of human kallikrein-7 zymogen activators | shares compounds with proKLK7 act | purified proKLK7, EDANS-DABCYL substrate fluorescence; scaled: vehicle 0, mature enzyme 100 | activation, % at 7 µM | 68% of 3,200 active | AID 686949;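 active = activation, as change over the incubation, above the mean of all tested compounds plus 3 SD, cut at about 13% in these data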
EDANS interfere = fluorescence interference counter-screen for KLK7 activators; shares compounds with proKLK7 act; EDANS-DABCYL substrate fluorescence interference, no enzyme, 4 h; solvent 0%, active enzyme control 100%; activation, % at 7 µM; 80% of 3,200 active; AID 686952;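 active = activation above the all-compound mean plus 3 SD, ignoring values outside control-based bounds, cut at about 4.8% in these data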;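 also: value is the 4 h activation minus the activation read at time zero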
EDANS interf = EDANS fluorescence interference in dose response, no enzyme; shares compounds with proKLK7 act; EDANS-DABCYL peptide fluorescence interference; EC50, µM; 20% of 250 active;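 active = compounds that raise the fluorescence signal in this interference counterscreen, with EC50 at or below 10 µM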;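 also: intact quenched peptide substrate alone read at 355 nm excitation and 520 nm emission; signal is fluorescence gain from T0 to T4 after four hours at room temperature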
Starred values were filed as active, the others as inactive; i = inactive; x = no result given. Most compounds without a hit are left out; they make up all but 3.1% or so of the library.

SMILES	LEDGF integ inh	Neddylation inh	UHRF1 binding	proKLK7 act	Rin1-Abl PPI inh	MBD2 inh	KLK7 act conf	EDANS interfere	others
COC(=O)C1=CN(Cc2ccc(OC)c(OC)c2)C=C(C(=O)OC)C1c1ccc(O)cc1	1	x	1	21*	-1	-2	-147	-168
CC(C)(C)OC(=O)N1CCC[C@H]1C(=O)NCC1CCC(C(=O)O)CC1 (some centres not stated)	-1	i	1	-1	0	3	x	x
CC1CC(C)CN(C(=O)c2cc3c(=O)n4ccccc4nc3s2)C1 (configuration not stated)	1	x	-2	14*	1	-2	14*	12*	EDANS interf=>70
Cn1c(=NC(=O)c2ccc(S(=O)(=O)N3CCCc4ccccc43)cc2)sc2cc(S(C)(=O)=O)ccc21	-4	i	0	0	2	-2	x	x
CCOC(=O)c1cnn2c(C)cc(-c3ccccc3)nc12	-1	x	-2	24*	3	0	21*	32*
CC(=O)Nc1cc(-c2ccccc2N(C)C)cn2c(-c3ccc(S(C)(=O)=O)cc3)cnc12	-4	i	-7	13*	-8	-3	10	11*
O=C1NC(=S)SC1=Cc1ccccc1Cl	5	i	-3	0	5	5	x	x
CCN(CC)CC(=O)Nc1cc(N(C)C)nc2ccccc12	-4	i	6	-5	2	6	x	x
CCc1ccc(S(=O)(=O)N2CC(=O)Nc3ccccc32)cc1	-1	i	-1	2	2	-2	x	x
CC(=O)Nc1ccc(S(=O)(=O)Nc2nc3ccccc3nc2Nc2ccccc2)cc1	4	x	0	-1	-1	3	x	x
Cn1c(=O)c2cc(NC(=O)NCCc3cccs3)ccc2n1-c1ccc(C(C)(C)C)cc1	x	x	x	x	-4	x	x	x
COC(=O)C1=NN(c2ccccc2OC)C2C(=O)N(c3ccccc3OC)C(=O)C12 (configuration not stated)	5	i	1	15*	0	-2	8	11*
Cc1nc(N2CCN(c3ccccn3)CC2)c2c(C)c(C(=O)N3CCN(c4ccccc4F)CC3)sc2n1	1	i	-1	0	1	3	x	x
COC(=O)[C@@]12C[C@@H](CC(=O)NCC34CC5CC(CC(C5)C3)C4)C(=O)N(Cc3ccco3)C1=CCC(C)(C)C2	2	i	2	1	x	-2	x	x
N#Cc1c(N)n(CCCN2CCOCC2)c2nc3ccccc3nc12	-2	x	-11	47*	-8	-10	68*	79*
CC1=C(C(=O)Nc2ccc(F)cc2)C(c2ccncc2)C2=C(CCCC2=O)N1 (configuration not stated)	-1	x	-2	4	2	1	x	x
Cc1ccc(S(=O)(=O)NC2=C(N3CCN(Cc4ccccc4)CC3)C(=O)c3ccccc3C2=O)cc1	3	i	-6	0	-7	-8	x	x
COc1ccc(S(=O)(=O)NCCc2cn3nc(C)c(C)nc3n2)cc1	3	x	1	32*	5	0	71*	77*
Cc1ccc(-c2cc(C(F)F)n3ncc(C(=O)N4CCN(c5ccccn5)CC4)c3n2)cc1	-2	i	-1	1	1	3	x	x
Cc1cc(C)c2c(N)c(C(=O)Nc3nccs3)sc2n1	-4	x	-9	120*	-4	-7	-3	-11
Cc1ccc(-c2c(NC(=O)C3CC3)nc3ncccn23)cc1	0	x	-3	23*	x	-2	30*	35*
CC1CN(S(=O)(=O)c2cccc(C(=O)OCc3cc(=O)oc4cc(O)ccc34)c2)CC(C)O1 (configuration not stated)	0	x	3	375*	-1	0	540*	528*
CCCCCC[C@@H](CCCc1ccccc1OC)CN(CCCC)S(C)(=O)=O	2	x	2	0	x	-3	x	x
CCN(CC)C(=O)[C@H]1C[C@H](CC(=O)NCCCN(C)C)C(=O)N2CCc3c([nH]c4cc(-c5ccco5)ccc34)[C@]12C	3	x	-2	90*	0	-1	73*	84*
CCN1CCN(CCCNC(=O)c2cc3c(s2)-c2ccccc2OC3)CC1	1	i	-6	37*	-2	-4	73*	70*

Bioassay records from PubChem BioAssay.
